# Measurements reported in PubChem BioAssay AID2732 (Emory University Molecular Libraries Screening Center, 2010).
# The campaign covered roughly 220,000 compounds. About 8,200 (3.7%) were called active. The sample holds actives, similar compounds and a random draw of the others, so the mix is not that of the screen. Values without a mark were called inactive.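 The calls were made as follows: active = compounds that reduced the stress-induced luciferase reporter signal by more than about 70% of percent inhibition (limit read from the data); inactive = the rest.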
# Assay: blockers of ER-stress CHOP reporter expression – cell-based, unfolded protein response, luciferase reporter, primary screen (AID 2732);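 also: 0% = tunicamycin plus vehicle and 100% = wells without tunicamycin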
# Details: CHO-K1 CHOP-promoter luciferase, tunicamycin-induced, 15-18 h; at 10 µM; hits give high values
row,Compound,inhibition
1,Cc1cc(N2CCN(c3ccccc3)CC2)nc(N2CCOCC2)n1,12%
2,CCC(C)Sc1nc(C)nc2c1c(=O)n(C)c(=O)n2C (stereo not given),82.4% (active)
3,CCCOc1ccc(C(=O)NCCc2ccccc2)cc1,21.8%
4,O=S(=O)(c1cccc(-c2nnc3n2CCCCC3)c1)N1CCOCC1,7.35%
5,O=C(C(Cl)Cl)N1CCN(c2ccccn2)CC1,23.1%
6,CCOC(=O)CN(C(=O)COc1nc(C)cc(C)c1C#N)c1ccc(Cl)cc1,23.1%
7,CCOc1ccccc1C1C(C(=O)OC)=CN(C)C=C1C(=O)OC,2.4%
8,C=CCN(C(=O)Nc1ccc2c(c1)nc(C)n2C)c1ccccc1,-18.2%
9,Cc1ccccc1NC(=O)NCc1ccco1,-12.4%
10,CCCC(=O)Nc1nnc(-c2ccccc2)o1,0.67%
11,CN(C(=O)CCn1c(=S)oc2ccccc21)C1CCCCC1,4.79%
12,CCOC(=O)c1ccc(N2C(=O)CC(N3CCN(C(=O)c4ccccc4)CC3)C2=O)cc1 (stereo not given),14.7%
13,C=CCNc1ncnc2ccc(Br)cc12,27.4%
14,O=C(CSc1nnc(SCc2ccc(F)cc2)s1)Nc1ccc(C(=O)O)cc1,-8.93%
15,COC(=O)c1cn(C(=O)c2ccc(Cl)cc2)c2ccccc12,9.55%
16,Cn1c(=O)c(=O)n(C)c2cc(S(=O)(=O)NCCN3CCN(c4ccccc4F)CC3)ccc21,10.2%
17,O=C(CCCN1C(=O)/C(=C/c2ccco2)SC1=S)Nc1ccccc1,32.2%
18,C=CCn1c(Oc2ccc(C(=O)OC)cc2)nc2c1c(=O)n(C)c(=O)n2C,3.03%
19,OC(CNCc1ccc2c(c1)OCO2)COc1ccccc1 (stereo not given),-20.3%
20,CCOC(=O)c1cc(Sc2ccccc2N)cc(C(=O)OCC)n1,15.6%
21,COC(=O)c1sccc1NC(=O)CC1C(=O)NCCN1C(=O)Nc1ccc(F)cc1F (stereo not given),12.3%
22,CCOC(=O)CSc1nccc(N(C)C)c1C#N,74% (active)
23,O=C(Nc1ccc(Cl)cc1)Nc1ccc(Oc2cccnc2)nc1,15.6%
24,Cc1ccc(OCC(=O)N/N=C\c2ccco2)c(C)c1,12.7%

row,Compound,inhibition
1,NC(=O)C1=CN(C2OC(COP(=O)(O)OP(=O)(O)OC[C@H]3O[C@@H](n4cnc5c(N)ncnc54)C(OP(=O)(O)O)[C@H]3O)C(O)C2O)C=CC1 (stereo not given in full),-6.4%
2,N=c1n(Cc2ccc(Cl)cc2)c2ccccc2n1CC(O)c1ccco1 (stereo not given),86.2% (active)
3,CSc1sc(C(=O)NC(=O)NCc2cccnc2)c(C)c1-c1ccon1,28.4%
4,Cc1noc(C)c1/C=N/Nc1ccc2ccccc2n1,16.5%
5,CC(C)C(c1nnnn1CCc1ccccc1)N1CCN(C(=O)c2ccco2)CC1 (stereo not given),-7.76%
6,CCCCNC(=O)OCCSCCS(=O)(=O)c1ccc(Cl)cc1,8.82%
7,COc1ccc(CCN2C(=O)N(c3ccc(OC)cc3)C(=O)C2CC(=O)Nc2ccc(OC)cc2)cc1 (stereo not given),-32.7%
8,CC(C)(C)c1ccc(/C=C2\Oc3c(ccc(O)c3CN3CCN(CCO)CC3)C2=O)cc1,-15.1%
9,COC(=O)[C@H](Cc1ccccc1)NC(=O)Nc1ccc(OC)cc1,4.48%
10,O=c1c(-c2ccc3c(c2)OCCO3)c(C(F)(F)F)oc2cc(O)cc(O)c12,13.2%
11,CCCCN(CCCC)CC(O)Cn1c2ccccc2c(=O)c2ccccc21 (stereo not given),11%
12,COc1ccccc1C(c1nnnn1CC1CCCO1)N1CCN(c2ccccc2)CC1 (stereo not given),-9.42%
13,Cn1nc(C(F)(F)F)c(C(=O)Nc2cccc(C(F)(F)F)c2)c1SCc1ccc(Cl)cc1,80.9% (active)
14,Cc1ccc(S(=O)(=O)NCCSc2ccccc2)cc1[N+](=O)[O-],33.3%
15,COc1c(N2CCN(C(=S)Nc3ccccc3F)C(C)C2)c(F)cc2c(=O)c(C(=O)O)cn(C3CC3)c12 (stereo not given),2.97%
16,COc1ccc(CCN(C)CCN2C(=O)c3ccccc3C2=O)cc1OC,-9.23%
17,O=C(COc1ccccc1F)NC1CC1,40%
18,N#Cc1c(C(F)(F)F)cc(-c2cccs2)nc1N1CCCCC1,12.1%
19,O=C1CC(Cc2ccc(Cl)cc2)C(=O)N1c1cc(Cl)ccn1 (stereo not given),7.86%
20,Cc1ccc(NC(=O)CN(C)Cc2ccc(F)cc2)c([N+](=O)[O-])c1,71.6% (active)
21,COCCN1C2=C(COC(C)(C)C2)C(=S)NC1c1ccccc1 (stereo not given),12.9%
22,Cc1ccc(-c2nc(SCC(=O)Nc3ccccc3OC(F)F)c3c(C)c(C(=O)O)sc3n2)cc1,101% (active)
23,Cc1nc(CNS(=O)(=O)c2cc([N+](=O)[O-])ccc2C)cs1,24.2%
24,O=C(NNc1ccccc1Cl)C(O)(c1cccc(C(F)(F)F)c1)c1cccc(C(F)(F)F)c1,100% (active)

row,Compound,inhibition
1,CCOc1ccccc1C1CC(c2cccc(NS(C)(=O)=O)c2)=NN1C(=O)c1ccccc1 (stereo not given),-2.91%
2,Cc1cccc(C(=O)Nc2ccccc2N2CCN(c3ccc(F)cc3)CC2)c1,30.4%
3,CC(=O)Nc1cccc(-c2cnc3ccccc3n2)c1,-21.7%
4,COc1ccccc1Nc1nc(N)nc(CSC(=S)N2CCOCC2)n1,9%
5,CN(C)CCCn1c(SCCN2C(=O)c3ccccc3C2=O)nc2ccccc2c1=O,4.6%
6,Cn1nc(C(F)(F)F)c(-c2ccc(F)cc2)c1NC(=O)CSCC(=O)O,-1.35%
7,COc1ccc(C(=O)/C=C/Nc2ccccn2)cc1,73.5% (active)
8,C/C(CC(C)C)=N\Oc1nc(C)cc(C)n1,-11.9%
9,CCCCC(CC)CNC(=O)CCCCn1c(=O)[nH]c2ccsc2c1=O (stereo not given),10.3%
10,Cc1c(C(=O)N(Cc2ccccc2)Cc2cccnc2)cnn1-c1ccc(F)cc1,0%
11,C/C(=N/NC(=O)CN1CCN(S(=O)(=O)c2ccc(Br)cc2)CC1)c1ccncc1,10.9%
12,O=[N+]([O-])c1cc([N+](=O)[O-])c2cccnc2c1O,16.7%
13,CCOC(=O)c1sc2nc(C)[nH]c(=O)c2c1C,3.38%
14,Cc1ccc(-c2nn(-c3ccccc3)cc2/C=C/C(=O)Nc2cccc(S(N)(=O)=O)c2)cc1,88.3% (active)
15,CN1CCN(C2=NCCO2)CC1,2.43%
16,Cc1cc(NC(=O)CCC2COc3ccccc3O2)no1 (stereo not given),7.18%
17,Cc1ccc(S(=O)(=O)N2CCN(S(=O)(=O)N3CCOCC3)CC2)cc1,-15%
18,Cc1ccc(-n2c(=O)cc(N3CCN(Cc4ccccc4)CC3)[nH]c2=O)cc1,-31.4%
19,CCN(CC)S(=O)(=O)c1ccc(C)c(NC(=O)COc2ccc(Br)cc2Cl)c1,88% (active)
20,CC1(C)CC(=O)C(N=Nc2c(F)cccc2F)=C(O)C1,7.79%
21,O=C1[C@@H]2C(Cc3ccc(O)cc3)NC3(C(=O)Nc4ccc(F)cc43)[C@@H]2C(=O)N1c1ccc(F)cc1 (stereo not given in full),27.9%
22,CO/N=C(/CS(=O)(=O)c1ccc(Br)cc1)c1ccc(OC)cc1,83% (active)
23,COC(=O)c1ccc(S(=O)(=O)NCc2ccccc2)n1C,15.6%
24,CCN1CCN(c2nc(Nc3cccc(F)c3)nc(N)c2[N+](=O)[O-])CC1,3.99%

row,Compound,inhibition
1,Cc1cccc(C2C3=C(CCCC3=O)N=C3c4ccccc4C(=O)C32)c1 (stereo not given),19.4%
2,Cc1noc(C)c1S(=O)(=O)Nc1cc(C(F)(F)F)ccc1N1CCOCC1,13.3%
3,CS(=O)(=O)N(CC(=O)Nc1ccc(Cl)c(Cl)c1)C1CCCCC1,99.8% (active)
4,CC(Sc1nc2c([nH]c3ccccc32)c(=O)n1C)c1ccccc1 (stereo not given),94.8% (active)
5,CC(=O)Nc1ccc(CC#N)cc1,18.1%
6,COc1cccc(Nc2nnc(SCC(=O)N3CC(=O)Nc4ccccc43)s2)c1,-4.27%
7,O=C(Nc1ccccc1N1CCCCC1)c1ccc2nccnc2c1,79% (active)
8,Cc1ccccc1NC(=O)CNc1ccccc1N1CCCCC1,89.1% (active)
9,CC(/C=C/c1ccccc1)=N\NC(=O)C1CC1(C)c1ccccc1 (stereo not given),43.4%
10,Cc1ccc2nc(Nc3ncc4c(n3)CC(C)(C)CC4=O)nc(C)c2c1,7.17%
11,COc1cc(C(=O)OC(C)C(=O)NCC2CCCCC2)cc(NC(=O)c2ccco2)c1OC (stereo not given),101% (active)
12,CCCC(=O)Nc1ccc(C(=O)NCCCn2ccnc2)cc1,73.7% (active)
13,CC(C)(C)NC(=O)NCc1ccco1,6.03%
14,c1csc(-c2nnc(COc3ncnc4sccc34)o2)c1,4.38%
15,COc1ccc(CN2CCOC2=O)cc1OC,-5.21%
16,CC(=O)Nc1nonc1-c1nc2ccccc2n1Cc1ccccn1,33.7%
17,COc1ccc(-c2noc(-c3cccc(OC)c3OC)n2)cc1OC,19%
18,COc1ccc(-c2cc(C(F)(F)F)nc(S(C)(=O)=O)n2)cc1OC,109% (active)
19,CCCc1cc(-c2nc(-c3ccc(C)cc3)cs2)ccn1,39.6%
20,Cc1cc2c(cc1C)N(Cc1ccccc1)C1=NCCCN12,17.9%
21,CSc1nnc(SCc2nc3sc(C(=O)O)c(C)c3c(=O)[nH]2)s1,3.13%
22,CC1CCN(c2c(NCc3ccc(C(=O)NCc4ccccc4)cc3)c(=O)c2=O)CC1,1.88%
23,Cc1ccc2cc(/C=N/Nc3ccc(C(=O)O)cc3)c(Cl)nc2c1,-19%
